Consider 57 compounds from PubChem BioAssay AID778 (Sanford-Burnham Center for Chemical Genomics, 2007).

In general, inhibition refers to the change of the read-out against control, counted positive when it falls.

Out of some 96,000 compounds screened, about 20,000 (21%) were called active. Only a sample is shown. A number with no mark means an inactive call.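 Rule for the calls: active = CYP2C19 inhibition above a set limit at 5 µM in the primary screen (cut at about 50% in these data); inactive = the rest.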

The target in this assay is Cytochrome P450 2C19 (Homo sapiens) (UniProt P33261). As to the kind of experiment: blockers of cytochrome P450 2C19 activity – biochemical, luminescence, ADME assay, primary screen (AID 778).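 Note: plate controls were negative control wells for no effect and 2.5 mM tranylcypromine positive control for full effect.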 Particulars: CYP2C19 Supersomes, luciferin-H EGE luminescence, 30 min; at 5 µM; active compounds read high.
Cytochrome P450 2C19 (Homo sapiens), sequence (P33261 whole entry, looked up): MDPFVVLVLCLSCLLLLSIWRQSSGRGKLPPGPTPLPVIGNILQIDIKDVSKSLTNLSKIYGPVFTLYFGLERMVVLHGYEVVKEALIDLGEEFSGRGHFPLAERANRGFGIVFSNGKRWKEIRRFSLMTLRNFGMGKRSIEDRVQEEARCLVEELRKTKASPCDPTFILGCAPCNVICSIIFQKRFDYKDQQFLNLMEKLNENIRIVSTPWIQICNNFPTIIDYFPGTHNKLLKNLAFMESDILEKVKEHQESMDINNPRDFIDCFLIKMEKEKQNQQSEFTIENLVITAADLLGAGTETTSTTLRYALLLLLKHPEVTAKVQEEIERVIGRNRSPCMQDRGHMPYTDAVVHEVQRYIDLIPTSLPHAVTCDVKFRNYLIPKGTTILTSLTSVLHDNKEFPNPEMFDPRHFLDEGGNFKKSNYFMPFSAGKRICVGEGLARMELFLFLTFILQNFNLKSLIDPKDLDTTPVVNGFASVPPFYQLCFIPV
As to `Cn1c(-c2ccco2)nc2cc3ccccc3cc21`, the inhibition was 53.3% (active).
As for `C[C@H](NC(=O)NCCc1ccccc1)C(=O)O`, the inhibition is -17.1%.
With `COc1ccccc1CNC(=O)c1ccc(SC)cc1OC`, the inhibition is 78.9% (active).
For the compound `CC(=O)c1ccc(NC(=O)N[C@@H](Cc2ccccc2)C(=O)O)cc1`, the inhibition was 28.5%.
With `Cn1c(=O)c2c(n(Cc3ccccc3)c1=O)NC(=O)C2CC(=O)N1CCc2ccccc2C1` (configuration not stated), the inhibition is -9.3%.
The same measure for `COc1ccc(Cl)cc1C(=O)NCc1cn(C)nc1C`: 10.4%.
The same measure for `Fc1ccccc1CCNc1nnnn1-c1ccccc1`: 73.1% (active); for `Cn1c(NC(=O)c2ccco2)c(-c2ccccc2Cl)c(=O)c2ccccc21`: -6.5%.
Turning to `O=C(Nc1ccc2c(c1)OCCO2)c1ccc(Cl)c(S(=O)(=O)N2CCCCC2)c1`, the inhibition is 96.4% (active).
On to `COCCn1c(=S)[nH]c2cc(C(=O)NCCc3ccc(OC)c(OC)c3)ccc2c1=O`, for which the inhibition is 17.7%.
`CC(C)c1ccc(N2CCN(C(=O)c3ccccc3NC(=O)/C=C(\C(=O)O)c3ccccc3)CC2)cc1`: the inhibition was 21.7%.
For the compound `Nc1ccc(-c2nnc(-c3ccc(-c4ccccc4)cc3)o2)cc1`, the inhibition is 25.3%.
In the case of `O=C(C(NS(=O)(=O)c1cccc2nsnc12)c1ccccc1)N1CCN(c2ccccc2)CC1` (configuration not stated), the inhibition was 86.3% (active).
`N#CCCN1CCN(S(=O)(=O)c2ccc(S(=O)(=O)NC3CC3)cc2)CC1`: the inhibition is -21.3%.
For the compound `CCCn1c(=NC(C)=O)c(C(=O)OCC)cc2c(=O)n3ccccc3nc21`, the inhibition was -6.3%.
The same measure for `O=C(OCN1C(=O)c2ccccc2C1=O)/C(=C\c1ccco1)NC(=O)c1ccccc1`: 17.6%; for `Fc1ccc(Cn2nnnc2C(c2cccs2)N2CCCCCC2)cc1` (configuration not stated): 96% (active); for `CCN(CC)P(=O)(/C(Cl)=C\Nc1c(C)n(C)n(-c2ccccc2)c1=O)N(CC)CC`: -1.6%.
Next, `COC(=O)c1ccc(NC(=O)CSc2nnc(Cc3cccn3C)n2-c2ccc(F)cc2)cc1`: 22.5%; `CC(=O)N1CCN(CCN=CC2=C(O)CC(C)(C)CC2=O)CC1`: -18.4%; `COc1ccc(C(C)=O)cc1CN1C(=O)NC2(CCCCC2C)C1=O` (configuration not stated): 33.8%.
With `O=c1cc(O)nc(SCc2ccccc2Cl)[nH]1`, the inhibition was 1.2%.
Consider `CSc1ccc(NC(=O)N2CC(C)OC(C)C2)cc1` (configuration not stated), for which the inhibition was 14.4%.
On to `Cc1cccc(OCc2nnc(SCn3nnc4ccccc4c3=O)o2)c1`, for which the inhibition was 31.6%.
Next, `COc1ccc(Cn2c(C)c(C)c(C#N)c2NC(=O)Nc2ccc(F)cc2)cc1`: 4.4%; `O=C(NCCc1ccccn1)c1ccc(COc2ccccc2)o1`: 5.8%.
With `C=CCNC(=O)c1csc(-c2ccccc2)n1`, the inhibition is 67.4% (active).
Consider `CCn1ncc(C2=NOC(C(=O)N3CCN(c4ccccc4)CC3)C2)c1C` (configuration not stated), for which the inhibition is -20.9%.
With `COc1ccc(N2CCN(C(=O)CSc3nc4cc(OC)c(OC)cc4cc3C#N)CC2)cc1`, the inhibition was 37.5%.
Consider `NS(=O)(=O)c1cccnc1Nc1cccc(Cl)c1`, for which the inhibition is 40.5%.
Regarding `CCSc1ccccc1C(=O)NCc1ccc(OC)cc1`, the inhibition is 96.2% (active).
On to `S=c1[nH]nc(CSCc2ccc(Cl)cc2Cl)n1-c1ccccc1`, for which the inhibition is 64.8% (active).
In the case of `Cc1cccc(N(CC(O)CN(C)C)S(=O)(=O)c2ccccc2)c1` (configuration not stated), the inhibition is -5.2%.
Take `CN(C)CCCn1c(N)c(C#N)c2nc(C#N)c(C#N)nc21`: the inhibition was -1.9%.
The same measure for `Cc1nnc(SCC(=O)NC2CCCC2)s1`: 19.1%.
As to `CC1=NN(C(=O)Cc2ccc(C)cc2)C(O)(c2cccnc2)C1` (configuration not stated), the inhibition is 62.6% (active).
With `Cc1ccc2nc(NC(=O)C3CCN(S(=O)(=O)c4ccc5c(c4)oc(=O)n5C)CC3)sc2c1`, the inhibition was 6.1%.
On to `COc1ccc(-c2nc(-c3ccccc3)no2)c(OC)c1`, for which the inhibition is 12.8%.
With `CCCOC(=O)Nc1sc2c(c1C(=O)OCC)CCC2`, the inhibition is -7.3%.
For `CCOCCCNC(=O)c1c[nH]c2cc(C)ccc2c1=O`, the inhibition was -3.9%.
The same measure for `CC(=O)c1ccc2c(ccc3ccccc32)c1`: 35%; for `O=C(/C=C/c1cc2c(cc1Br)OCO2)NCc1ccc(Cl)cc1`: -11.1%; for `Cc1cccc(C)c1-n1c(C)cc(/C=C2\C(=O)NN(c3ccccc3)C2=O)c1C`: 36.4%.
Next, `O=C(O)CCC(=O)NCc1ccc2[nH]c3c(c2c1)CCCC3`: -16.4%.
As for `CC(C)=C1SC(N2CCN(c3cccc(C)c3)CC2)=NC1=O`, the inhibition is 6.5%.
Turning to `O=C(O)CCCC(=O)Nc1ccccc1-n1ccnc1`, the inhibition is -4.7%.
On to `CC1=NCCN1S(=O)(=O)c1ccc(Br)c(C)c1`, for which the inhibition was 27.7%.
Turning to `O=C(Nc1cc(-c2nn(CC(=O)N3CCCCC3)c(=O)c3ccccc23)ccc1N1CCOCC1)c1ccc(Cl)cc1`, the inhibition is 7.3%.
`CCOc1cc(/C=C2/N=C(c3ccc(C(C)(C)C)cc3)OC2=O)cc(Cl)c1OS(C)(=O)=O`: the inhibition is 14.4%.
As to `Fc1ccc(-c2ccc(-c3nn4c(-c5ccco5)nnc4s3)o2)cc1`, the inhibition was 47.8%.
As to `c1ccc(Cc2nn3c(Cn4cnc5ccccc54)nnc3s2)cc1`, the inhibition was 39%.
For `CCOC(=O)N1CCN(C(=O)CNC(=O)Cc2ccc(Cl)cc2)CC1`, the inhibition is 5.9%.
Turning to `Cc1ccnc(NC(=O)c2ccc(NC(=O)c3ccco3)cc2)c1`, the inhibition was 13.1%.
As for `Cc1ccc(NC(=O)COc2ccc(-n3ccnc3)cc2)cc1Cl`, the inhibition is 99.2% (active).
In the case of `Cc1csc(NC(=O)NC2(C(F)(F)F)Oc3ccccc3O2)n1`, the inhibition is -13.3%.
On to `CCOc1cc(C2C(C(=O)OC)=CN(C3CCCC3)C=C2C(=O)OC)cc(Br)c1O`, for which the inhibition is -1.9%.
Consider `N#Cc1ccc(-c2ccc(F)cc2)nc1Sc1ccccc1`, for which the inhibition was 3.5%.
